Screening results deposited in PubChem BioAssay by National Center for Advancing Translational Sciences (NCATS).
Compounds with a hit are over-represented: about 8.1% of the library has one in this group of screens.
ELG1 DNA repair – blocks ELG1-dependent DNA repair in HEK293T cells; HEK293T ELG1-luciferase reporter, luminescence, 16 h; DNA damage induced by 5-fluorouridine; actives 2.3% (n = 330,000); Potency, µM (doses to about 46.1 µM), for the others: at the top dose activity change, negative = inhibition, hits mostly inhibitors; also: % is scaled to controls: 0 for no effect and ±100 for the full control effect; nearly all actives have a fitted effect of over 55% in size
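In this reporter screen, reduction of luminescence relative to DMSO vehicle indicated activity. Compounds and 5-fluorouridine were added together to 2,000 cells per well, incubated for 16 hr at 37 °C, then developed with ONE-Glo.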
MCF10A rereplic – induces DNA re-replication in MCF 10a normal breast cells. MCF 10A DNA re-replication, Hoechst nuclear intensity, 48 h. actives 2.9% (n = 350,000). Potency, µM (series often up to 46.1 µM), without a hit: at the highest dose activity, positive = re-replication, most hits filed as activators; also: % of control where 0% means no effect; nearly all actives have a fitted effect of over 50% in size
KB-3-1 cytotox – kills parental KB-3-1 adenocarcinoma cells; KB-3-1 viability, CellTiter-Glo ATP luminescence, 72 h; Potency, µM (series often up to 46.1 µM), actives largely listed as cytotoxic; actives 1.4% (n = 400,000); AID 1347075; also: % is scaled to controls: 0 for no effect and ±100 for the full control effect; nearly all actives have a fitted effect of over 60% in size
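Here the drug-naive KB-3-1 line serves as comparator for MDR sub-line selectivity; cells received compound titrations, 72 h at 37 °C, then CellTiter-Glo readout.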
SW480 rereplic – DNA re-replication induction in SW480 cells. SW480 DNA re-replication, Hoechst DNA content imaging, 48 h. actives 1.8% (n = 340,000). Potency, µM (highest dose often 46.1 µM), without a hit: top-dose re-replication activation, most hits filed as activators. AID 624297; also: % of control where 0% means no effect; nearly all actives have a fitted effect of over 55% in size
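Image-based read-out: total Hoechst fluorescence of nuclei (405 nm excitation, 500-530 nm emission), with hits raising the fraction of high-intensity nuclei. SW480 colon cells incubated 48 hr with compounds at 37 C.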
KB-V1 MDR tox – KB-V1 MDR subline cytotoxicity | KB-V1 MDR cells viability, CellTiter-Glo, 72 h | Potency, µM (top dose mostly 46.1 µM), actives largely listed as cytotoxic | actives 3.4% (n = 400,000); also: % is scaled to controls: 0 for no effect and ±100 for the full control effect; nearly all actives have a fitted effect of over 60% in size
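KB-V1, DMEM (no phenol red) + 10% FBS; cpd pin-transferred, titration series; 72 h, 37 degrees C; CellTiter-Glo, luminescence. Data normalized, curve-fit.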
* hit, by the source's call; i = inactive; ? = inconclusive; · = no result given; ! = not confirmed by another sample. Calls follow the shape of the dose curve; as a rule, active = well fitted curve in the direction sought with a large enough effect; inconclusive = small, poorly fitted or top-dose-only effect, or another doubt; inactive = no such curve, though single readings can be large; an effect the other way counts as inactive or inconclusive. Potency is read from the fitted curve at half-maximal effect.

SMILES	ELG1 DNA repair	MCF10A rereplic	KB-3-1 cytotox	SW480 rereplic	KB-V1 MDR tox
Oc1ccc2[nH]cc(CCCCN3CC=C(c4ccccc4)CC3)c2c1	·	-2%	·	1%	·
Nc1ccc2c3c(cccc13)-c1ccccc1-2	·	2.9µM*	i	9.2µM*	i
CCOc1ccc(NC(=O)C2CCCN2C(=O)Oc2ccccc2)cc1 (configuration not stated)	5%	-2%	?	?	?
CCCCn1c(=O)c(C(=O)Nc2ccc(C)cn2)c(O)c2ccccc21	14%	-2%	i	-3%	?
CCC(=Nc1ccc(OC)cc1OC)c1c(O)[nH]c(=O)[nH]c1=O	15%	?	?	-9%	10µM*
COc1ccc(CN2Cc3cnnn3-c3ccccc3C2c2ccccc2)cc1 (configuration not stated)	·	16µM*	?	?	?
c1ccc2c(CCNC3CCCCC3)c[nH]c2c1	0%	-12%	i	21µM*	i
N#Cc1cc2c(nc1SCC(=O)Nc1cccc(C(F)(F)F)c1)C1CCN2CC1	·	·	?	·	9.2µM*
CC(C)N(Cc1nccn1C)C(=O)CCc1nnc(CCCc2ccccc2)o1	?	-3%	i	4%	i
COc1cc(C2c3cc4c(c(O)c3CC3COC(=O)C32)OCO4)cc(OC)c1OC (configuration not stated)	·	?	0.0082µM*!	0.052µM*	0.18µM*!
O=C1C2CCCN2C(c2cccs2)N1c1ccc(Cl)cc1 (configuration not stated)	?	?	?	3%	?
Cn1cc(C(=O)OCC(=O)NC2CCCCC2)c2ccccc21	19%	?	?	6%	i
CC(=O)O[C@H]1CC[C@@]2(C)C(=CC[C@H]3[C@@H]4CC[C@H](C(C)=O)[C@@]4(C)CC[C@@H]32)C1	·	28%	i	?	?
CC(C)c1oc(=O)cc2c1[C@@H](O)[C@H]1OC(=O)[C@@]3(C)CC[C@@H](O)[C@@]2(C)C13 (some centres not stated)	-24%	12%	7.3µM*	?	i
CCCCOc1ccc(Cn2c(=O)oc3ccccc32)cc1	-1%	?	i	7%	i
CC(=O)OCC12CC(OC(=O)CC(C)C)C(C)=CC1OC1C(O)C(OC(C)=O)C2(C)C12CO2 (configuration not stated)	·	?	0.0092µM*	?	?
Cc1ccc(Cl)cc1NC(=O)N(Cc1ccc2c(c1)OCO2)C1CCN(Cc2ccccc2)CC1	·	·	i	·	?
N/C(=N\N=C/c1ccc(-c2ccc(O)c(C(=O)O)c2)o1)N[N+](=O)[O-]	-17%	-22%	i	-3%	?
O=C(Cc1n[nH]c(=O)c2ccccc12)OCc1c(Cl)cccc1Cl	?	?	?	-119%	?
Nc1ccc(C2(c3ccc(N)cc3)c3ccccc3-c3ccccc32)cc1	?	17%	i	1%	i
CCOC(=O)C(C#N)=C(c1ccccc1)c1ccccc1	·	?	·	0%	·
COC(=O)C[C@]1(C(=O)OC)CN(C#N)N(c2ccc(Cl)cc2)C12c1ccccc1-c1ccccc12	26µM*	5.2µM*	5.2µM*	?	5.8µM*
Cc1ccc(/C=C/C(=O)C2C(=O)c3ccccc3C2=O)cc1	?	?	?	-7%	i
CCC(=Nc1ccc(OC)cc1OC)c1c(O)n(C2CCCCC2)c(=O)[nH]c1=O	18µM*	?	i	17%	i
COC(=O)c1cn(S(=O)(=O)c2ccccc2)c2ccccc12	-4%	26µM*	i	?	i
SMILES	ELG1 DNA repair	MCF10A rereplic	KB-3-1 cytotox	SW480 rereplic	KB-V1 MDR tox
CCN(C[C@H]1N[C@@](C)(C(=O)OC)[C@H]2C(=O)N(Cc3ccccc3)C(=O)[C@@H]12)C(=O)Nc1ccccc1	-1%	1%	i	?	i
COc1ccc(-n2c(/C=C\c3ccccc3F)nc3ccccc3c2=O)c(OC)c1	·	·	i	·	i
O=C(Cc1ccc(S(=O)(=O)N2CCCC2)s1)N1CCN(c2ccc(F)cc2)CC1	?	13%	i	?	?
COC1CC(C)C(OC)c2cc(O)cc(c2O)NC(=O)C(C)=CC=CC(C)C(OC(N)=O)C(C)=CC(C)C1OC (configuration not stated)	·	5.8µM*	i	2.6µM*	i
O=C(NC(O)C(Cl)(Cl)Cl)NC(O)C(Cl)(Cl)Cl (configuration not stated)	·	3%	·	9%	·
Cc1c2ccncc2c(C)c2c1[nH]c1ccccc12	?	5.8µM*	?	7.3µM*	9.2µM*
CCN(C[C@H]1N[C@@](CC)(C(=O)OC)[C@H]2C(=O)N(Cc3ccccc3)C(=O)[C@@H]12)S(=O)(=O)c1ccc(C)cc1	?	-8%	i	3%	i
C[C@H]1CC2C3CC=C4C[C@@H](O)CC[C@]4(C)C3CC[C@]2(C)[C@H]1O (some centres not stated)	-17%	?	i	-4%	18µM*
CCC1CN2CCc3cc(OC)c(OC)cc3C2CC1CC1NCCc2c1[nH]c1ccc(O)cc21 (configuration not stated)	·	?	0.41µM*	?	i
C=CC[C@@H](CC(=O)N(CCO)Cc1ccccc1)C(=O)NC[C@H](OC(=O)[C@@H](CC=C)CC(=O)OC(C)(C)C)c1ccccc1	21µM*	41%	?	-2%	i
CCOP(=O)(OCC)c1nc(-c2ccc(F)cc2)oc1NCc1ccccc1	?	4.1µM*	i	-18%	i
O=c1[nH]c(CN2CC=C(c3ccccc3)CC2)nc2cc(C(F)(F)F)ccc12	1%	15µM*	i	1%	?
CC(C)(O)C1C2OC(=O)C1[C@]1(O)C[C@H]3O[C@]34C(=O)O[C@H]2[C@]14C (some centres not stated) (tested in a mixture with another compound)	·	4%	·	-1%	·
Cc1sc(NC(=O)Cn2c(=O)oc3ccccc32)nc1-c1ccc(Cl)cc1	-13%	?	?	-2%	i
CCn1c(O)c(/C=N/NC(=O)c2ccccc2)c(=O)n(CC)c1=S	?	?	?	18µM*	i
C#C[C@]1(O)CCC2C3C(=O)C=C4C(Cl)=CCC[C@]4(C)C3CC[C@@]21C (some centres not stated)	·	18µM*	i	?	i
C[N+]12CCC(CC1)C(=C(c1ccccc1)c1ccccc1)C2	6%	1%	?	0%	i
COc1cc2c3cc1Oc1cc(ccc1O)C[C@@H]1c4c(cc(OC)c(O)c4Oc4ccc(cc4)C[C@H]3N(C)CC2)CCN1C	-8%	18µM*!	i	10µM*	?
